Tests used:
Details in all cases: concentration: 1 μM,replicates: in singlicate; n = 1
HASPIN = system: T1, HASPIN
T1 construct: gene GSG2

HCK = system: HCK
HIPK1 = system: HIPK1
HIPK2 = system: HIPK2
HIPK3 = system: HIPK3
HIPK4 = system: HIPK4
HPK1 = system: HPK1
HUNK = system: HUNK
ICK = system: ICK
IGF1R = system: IGF1R
IKK-alpha = system: T2, IKK-alpha
T2 construct: gene CHUK

IKK-beta = system: T3, IKK-beta
T3 construct: gene IKBKB

IKK-epsilon = system: T4, IKK-epsilon
T4 construct: gene IKBKE

INSRR = system: INSRR
INSR = system: INSR
IRAK1 = system: IRAK1
IRAK3 = system: IRAK3
IRAK4 = system: IRAK4
ITK = system: ITK
[1] = system: JAK1(JH1domain-catalytic)
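Note: KINOMEscan kinase panel screen.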

SMILES | %Inh (HASPIN) [%] | %Inh (HCK) [%] | %Inh (HIPK1) [%] | %Inh (HIPK2) [%] | %Inh (HIPK3) [%] | %Inh (HIPK4) [%] | %Inh (HPK1) [%] | %Inh (HUNK) [%] | %Inh (ICK) [%] | %Inh (IGF1R) [%] | %Inh (IKK-alpha) [%] | %Inh (IKK-beta) [%] | %Inh (IKK-epsilon) [%] | %Inh (INSRR) [%] | %Inh (INSR) [%] | %Inh (IRAK1) [%] | %Inh (IRAK3) [%] | %Inh (IRAK4) [%] | %Inh (ITK) [%] | %Inh [1] [%]
O=C(Nc1cccc(Oc2ccc3nccn3n2)c1)Nc1cccc(C(F)(F)F)c1 | 0 | 27 | 7 | 33 | 1 | 17 | 0 | 22 | 0 | 3 | 34 | 0 | 0 | 15 | 0 | 13 | 23 | 0 | 0 | 27
Cc1ccc(Nc2ccnc(Nc3ccc4c(c3)CS(=O)(=O)C4)n2)cc1O.Cl [GW579362] | 0 | 90 | 26 | 0 | 28 | 44 | 62 | 8 | 28 | 56 | 62 | 87 | 91 | 22 | 53 | 99.1 | 91 | 87 | 38 | 92.4
CN1CCN(CCNc2nc3cc(Oc4ccc(NC(=O)Nc5cc(C(F)(F)F)ccc5F)cc4)ccc3[nH]2)CC1.Cl.Cl [GW768504] | 0 | 11 | 19 | 0 | 0 | 66 | 3 | 41 | 0 | 0 | 0 | 0 | 14 | 0 | 5 | 0 | 5 | 0 | 0 | 28
CCOC(=O)N1CCC(n2cnc(-c3ccc(F)cc3)c2-c2ccnc(N)n2)CC1 [SB-219952] | 0 | 0 | 37 | 17 | 15 | 0 | 5 | 0 | 70 | 0 | 0 | 0 | 0 | 0 | 0 | 10 | 19 | 11 | 0 | 0
CN(c1cccc(CNc2nc(Nc3ccc4c(c3)CC(=O)N4)ncc2C(F)(F)F)c1)S(C)(=O)=O | 0 | 0 | 39 | 11 | 0 | 14 | 19 | 0 | 0 | 34 | 24 | 14 | 19 | 21 | 48 | 48 | 22 | 0 | 26 | 43
CSc1nccc(-c2c(-c3ccc(F)cc3)ncn2CCCN2CCOCC2)n1.Cl [SB-217146] | 0 | 14 | 40 | 0 | 8 | 0 | 0 | 13 | 0 | 0 | 0 | 0 | 0 | 0 | 2 | 25 | 0 | 0 | 6 | 0
CC(=O)c1c(-c2ccncc2)[nH]c(-c2ccncc2)c1C [GW493036] | 85 | 0 | 53 | 0 | 65 | 86 | 11 | 26 | 18 | 0 | 35 | 30 | 2 | 0 | 0 | 85 | 0 | 32 | 13 | 12
CC(=O)Nc1nc2cnc(Nc3cc(NC(=O)c4cccc(CC(C)(C)C#N)c4)ccc3C)nc2s1 | 0 | 32 | 29 | 10 | 6 | 13 | 0 | 2 | 44 | 9 | 0 | 1 | 28 | 4 | 16 | 9 | 27 | 8 | 0 | 27
CCNCC(Cc1ccccc1)NC(=O)c1cc(Br)c(-c2ccnc3[nH]ccc23)s1.Cl.Cl (centres unmarked) [GSK1383280] | 88 | 0 | 46 | 18 | 48 | 92.5 | 51 | 0 | 18 | 23 | 3 | 33 | 19 | 0 | 0 | 42 | 36 | 17 | 14 | 36
CN(c1ccccc1CNc1nc(Nc2ccc3c(c2)CC(=O)N3)ncc1C(F)(F)F)S(C)(=O)=O | 0 | 3 | 83 | 80 | 64 | 89 | 76 | 0 | 0 | 88 | 0 | 0 | 35 | 69 | 93.5 | 26 | 65 | 27 | 56 | 74

Reference: publication PMC5540273 (PLoS ONE, 2017)
